Sampled rows, rich in hits. Any-hit rate of the full collection: about 5.6%.
PfGluPho inh = PfG6PD (Plasmodium falciparum) enzyme inhibition | PfGluPho enzyme, NADPH resazurin-diaphorase fluorescence | inhibition, % at 20 µM | actives 0.78% (n = 350,000) | AID 504690;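 active = inhibition reaching at least a set limit at 20 µM in the primary screen, cut at about 59% in these data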
PHOSPHO1 inh = blocks human PHOSPHO1 phosphatase activity | actives 1.1% (n = 290,000) | inhibition, % at 13.3 µM | recombinant PHOSPHO1, absorbance phosphatase assay | Q8TCT1; in the data active = inhibition above about 60%
Target sequence (Q8TCT1 whole entry, looked up): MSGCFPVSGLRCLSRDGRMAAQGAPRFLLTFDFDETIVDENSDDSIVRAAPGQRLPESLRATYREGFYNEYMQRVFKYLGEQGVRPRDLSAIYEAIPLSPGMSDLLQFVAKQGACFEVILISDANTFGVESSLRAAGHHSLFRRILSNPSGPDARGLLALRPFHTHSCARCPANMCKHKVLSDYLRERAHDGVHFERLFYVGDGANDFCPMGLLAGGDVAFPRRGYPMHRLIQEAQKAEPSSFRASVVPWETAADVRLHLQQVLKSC
PfM18AAP inh = PfM18AAP enzyme inhibition. inhibition, % at 7.35 µM. actives 1.2% (n = 290,000). AID 1822. recombinant PfM18AAP, H-Glu-NHMec fluorogenic cleavage;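 active = inhibition above the campaign mean inhibition over all tested compounds plus 3 SD, cut at about 28% in these data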
Cardio protect = modulators protecting cardiomyocytes from myocardial damage; AID 588492; H9c2 cardiomyocytes, H2O2 injury protection, ATPLite, 2 h; protection from H2O2 cell death, % at 20 µM; actives 0.63% (n = 360,000);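 active = compounds giving at least 50% protection of heart cells from peroxide-induced death in the single-dose screen, raw or plate-pattern-corrected value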
ALR H2O2 inh = blocks human ALR sulfhydryl oxidase activity; purified ALR, DTT oxidation, H2O2 HRP-luminol luminescence; inhibition, % (no concentration beside the values); actives 3.8% (n = 290,000); AID 485317;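 active = mean replicate inhibition above about 79%, with every replicate also reaching it, limit read from the data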
Target sequence (P55789 whole entry, looked up): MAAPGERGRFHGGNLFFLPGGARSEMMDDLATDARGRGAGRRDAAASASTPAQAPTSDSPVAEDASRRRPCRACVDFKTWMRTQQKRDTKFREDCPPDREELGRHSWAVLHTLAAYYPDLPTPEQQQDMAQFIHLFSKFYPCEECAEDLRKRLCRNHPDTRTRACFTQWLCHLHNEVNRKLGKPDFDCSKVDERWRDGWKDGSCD
Hits are given with their value; - = inactive; ? = inconclusive; . = not tested or not shown.

SMILES | PfGluPho inh | PHOSPHO1 inh | PfM18AAP inh | Cardio protect | ALR H2O2 inh
CC[n+]1c(/C=C/c2ccc(N(C)C)cc2)ccc2ccccc21 | - | - | - | - | 98.4
CCn1c(NCc2cc(OC)c(OC)c(OC)c2)nc2ccccc21 | - | - | - | - | 97
Cn1c(-c2ccco2)n[nH]c1=S | - | - | - | - | -
CCCCCC(=O)Nc1nc(C)c(-c2csc(Nc3ccccc3OCC)n2)s1 | - | 79.2 | - | - | -
OC(CN1CCOCC1)CN(c1ccccc1)c1ccccc1 (stereo not given) | - | - | - | - | 99
Nc1ccccc1C(=O)Nc1ccc(Cl)cc1Cl | - | - | - | - | -
O=C(CCCl)N1CCN(c2nc(-c3ccccc3)cs2)CC1 | - | - | - | - | -
O=c1c2ccccc2c(/C=N/NS(=O)(=O)c2ccccc2)c(O)n1-c1ccccn1 | - | - | - | - | 98.1
Nc1nc2ccc([N+](=O)[O-])cc2[nH]1 | - | - | - | - | -
O=[N+]([O-])c1ccc(/C=N/N2CCCCC2)cc1 | - | - | - | - | -
COc1cc(/C=C/c2[nH]c(=O)[nH]c(=O)c2[N+](=O)[O-])cc(OC)c1O | - | - | - | - | 95
CN1CCC[C@H]1CCNc1ccc2c(=O)c3ccccc3n(C)c2c1 | - | . | . | - | .
CNC(=O)c1c(NC(=O)C2=COCCO2)sc2c1CCCC2 | - | - | - | - | 81
Cc1cccc(NC(=O)COc2ccc(-c3nn(C)c(=O)c4ccccc34)cc2)c1 | - | - | - | - | -
CSc1ccc(/C=C(\NC(=O)c2ccco2)C(=O)N2CCCCC2)cc1 | - | - | - | - | -
Clc1nnc(N/N=C/c2ccccc2)c2ccccc12 | - | - | - | - | -
CC1CCN(C(=S)NCCc2ccccc2)CC1 | - | 88.1 | - | - | -
COc1ccc(-c2ccc(CCC(=O)O)n2-c2ccccc2OC)cc1 | - | . | - | - | 99
CCN(CC)S(=O)(=O)c1ccc(NC(=O)c2c(-c3ccccc3)noc2C)cc1 | - | - | - | - | 93.2
O=C(NC(=S)NCc1nc2ccccc2[nH]1)c1ccc(F)cc1 | - | - | - | - | 76
COc1ccc(/C=N/NS(=O)(=O)c2ccc(F)cc2)cc1CN1CCSCC1 | - | - | - | - | -
Cc1ccc2nc(NCCO)nc(-c3ccccc3)c2c1 | - | - | - | - | 98
CN(C)c1ccc(/C=N/Nc2nncc3ccccc23)cc1 | - | - | - | - | -
COc1cc(/C=C(\C#N)C(=O)c2c(C)[nH]c3ccccc23)cc(OC)c1OC | - | - | - | - | 96
Cc1cc(C)n(CCc2nc(-c3ccco3)cs2)n1 | - | - | - | - | 99
SMILES | PfGluPho inh | PHOSPHO1 inh | PfM18AAP inh | Cardio protect | ALR H2O2 inh
CCc1c(C)[nH]c2ccc(OC)cc2c1=S | 67 | - | - | - | .
CCCCn1nc(NC(=O)c2cccs2)c2cc3ccccc3nc21 | - | - | - | 56 | -
COc1ccc(NC(=S)Nc2cc(C)[nH]n2)cc1Cl | - | - | - | - | -
Cc1cccc(C(=O)OCC(=O)NCCCc2ccccc2)c1O | - | - | - | - | .
CCCC(=O)Nc1nc(C)c(-c2csc(Nc3ccccc3C)n2)s1 | - | - | - | - | ?
Cn1ncc(Br)c1NC(=O)Nc1ccccc1 | - | - | - | - | .
CCn1c(=O)n(CC)c2cc(N)ccc21 | - | - | - | - | 97.9
CCN1C(=O)[C@H]2[C@H]3CN=C(SCC(=O)c4ccccc4)N3[C@@](C)(C(=O)OC)[C@H]2C1=O | - | . | . | - | .
CCCc1c(C(=O)NNc2ccccc2OC)cnn1-c1ccccc1 | - | - | - | - | 88.0
CCCOc1ccc(C(=O)Nc2ccc(S(=O)(=O)Nc3cc(C)nc(C)n3)cc2)cc1 | - | - | - | - | 96
Cc1sc2nc3c4ccccc4c(NCc4ccco4)nn3c(=O)c2c1C | - | - | - | - | 97.7
CCCCn1c(-c2ccccc2)cnc1SCC(=O)NCCc1ccc(OC)c(OC)c1 | - | - | - | - | -
O=C(O)Cc1ccc(O)c(O)c1 | - | - | . | - | 98
Cc1ccc2c(CC(=O)NCC(=O)Nc3c(C)cccc3C)coc2c1 | - | . | . | - | -
Cc1cc2nc(/N=C(\N)NC(=O)N3c4ccccc4Sc4ccccc43)nc(C)c2cc1C | - | - | - | - | 92
CCCn1nc(NC(=O)c2cccs2)c2cc3cc(OC)ccc3nc21 | - | - | - | - | -
O=C(/C=C/c1cccc([N+](=O)[O-])c1)Nc1cccc(NC(=O)c2cccs2)c1 | - | - | - | 81 | -
CCn1c(Cc2ccccc2)n[nH]c1=S | - | - | - | - | -
CC1(C)CC(=O)C2=C(C1)OC(N)=C(C#N)[C@@H]2c1ccccc1[N+](=O)[O-] | - | - | 29 | - | -
CN(C)c1ccc(N2CN=C3SCC(=O)N3C2)cc1 | - | - | - | - | 99
N#C/C(=C/c1cccnc1)c1ccccc1 | - | - | - | - | -
O=[N+]([O-])c1cc(/C=N/Nc2nc3ccccc3[nH]2)c(O)cc1O | - | - | - | . | .
CCCCN(C=O)c1c(CC)nc2ccc(C(=O)NCCOc3ccc(OC)cc3)cn12 | . | . | . | - | .
CCOC(=O)/C=c1\s/c(=C(\C#N)C(=O)NC)n(-c2ccccc2)c1=O | - | - | - | - | -
CCOC(=O)Cn1nnnc1C(C(C)C)N(Cc1cccs1)Cc1cc2cc(C)ccc2[nH]c1=O (stereo not given) | - | - | 31 | - | -
SMILES | PfGluPho inh | PHOSPHO1 inh | PfM18AAP inh | Cardio protect | ALR H2O2 inh
O=C(O)c1ccccc1-c1ccc(/C=c2\sc3nc4cc(Br)cnc4n3c2=O)o1 | - | 62 | - | - | -
O=C(CN1CC[n+]2c(-c3ccccc3)csc21)c1ccc(Br)cc1 | - | - | - | - | 98
CCCc1ccc(O)c(N=Cc2cc(Br)cc(OCC)c2O)c1 | - | - | - | 71.3 | -
COc1ccccc1NC(=O)c1ccc(N)cc1 | - | - | - | - | -
Cc1ccc(NS(=O)(=O)c2cc(NC(=O)C(C)Oc3ccccc3)ccc2C)c(C)c1 (stereo not given) | - | - | - | - | -
CC(=O)Nc1ccc(NC(=O)C(C)OC(=O)CCCOc2ccc(Cl)cc2C)cc1 (stereo not given) | - | . | . | - | -
O=C(CSc1ncnc2c(-c3ccc(Cl)cc3)nsc12)c1ccccc1 | - | 73 | - | - | -

Compound activity as filed in PubChem.
